# Assay results taken from PubChem BioAssay (EPA / NIEHS).
# Inconclusive results are not listed. Activity calls are given as the source filed them. How the source made its calls, unless noted: active means hit-call score of the fitted dose curve at least 0.9, where 1 is the maximum; inactive means score below 0.9.
# What was measured:
# [1] = ATG_M_06_TRANS: Attagene TRANS-FACTORIAL HepG2 Assay for M06 Transcription Factor (Internal Marker) (AID 2282983; active means hit-call score of the fitted dose curve at least 0.9, where 1 is the maximum;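 further: reporter transcript level by RT-PCR then capillary electrophoresis fluorescence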); details: HepG2 Attagene TRANS M06 internal marker reporter
# Method in brief: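 HepG2 cells transiently transfected with multiplexed GAL4-UAS reporter transcription units; after 24 h compound exposure, reporter mRNA measured by RT-PCR, FAM-labelled primer extension, HpaI digestion and capillary electrophoresis. Gain-of-signal fitted versus DMSO baseline; background control readout.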
# [2] = ATG_M_32_TRANS: Attagene TRANS-FACTORIAL HepG2 Assay for M32 Transcription Factor (Internal Marker) (AID 2282984; active means hit-call score of the fitted dose curve at least 0.9, where 1 is the maximum); details: HepG2 Attagene TRANS M32 internal marker reporter
# Method in brief: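 HepG2 cells transiently transfected with GAL4-UAS reporter units, dosed for 24 hours. Reporter mRNA quantified by RT-PCR, 6-FAM labelling, HpaI digestion and capillary electrophoresis; internal-marker signal fitted upward relative to DMSO.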
# [3] = biological target: Nuclear respiratory factor 1 (Homo sapiens) (UniProt Q16656); assay: ATG_NRF1_CIS: Attagene CIS-FACTORIAL HepG2 Assay for human Nuclear Respiratory Factor 1 (NRF1) Orphan Gene (AID 2282987); details: HepG2 NRF1 cis-element reporter, Attagene multiplex; actives raise or lower the signal
# Sequence of Nuclear respiratory factor 1 (Homo sapiens) (Q16656 whole entry, looked up, the tested form may be a part): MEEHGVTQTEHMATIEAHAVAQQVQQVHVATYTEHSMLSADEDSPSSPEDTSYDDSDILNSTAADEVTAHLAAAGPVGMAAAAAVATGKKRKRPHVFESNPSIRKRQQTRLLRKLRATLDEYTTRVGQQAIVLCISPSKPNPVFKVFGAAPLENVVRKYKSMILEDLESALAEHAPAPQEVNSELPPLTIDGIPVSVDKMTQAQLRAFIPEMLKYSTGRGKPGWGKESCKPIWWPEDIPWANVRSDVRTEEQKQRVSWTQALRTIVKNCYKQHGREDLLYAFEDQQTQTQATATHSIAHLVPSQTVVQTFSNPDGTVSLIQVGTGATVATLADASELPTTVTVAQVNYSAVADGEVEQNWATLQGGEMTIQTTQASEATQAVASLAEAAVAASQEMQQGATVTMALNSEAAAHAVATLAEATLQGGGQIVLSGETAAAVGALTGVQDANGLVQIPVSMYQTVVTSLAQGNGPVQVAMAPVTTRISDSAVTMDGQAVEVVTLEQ
# Method in brief: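 Cells (HepG2, transient MRTU transfection) are exposed to compound for 24 h, then RNA isolated and reporter mRNA amplified and fluorescently labelled. Fragments are separated by capillary electrophoresis; signal change is fitted bidirectionally relative to DMSO.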
# [4] = ATG_NFI_CIS: Attagene CIS-FACTORIAL HepG2 Assay for human Nuclear Factor I (NFI) (AID 2282989); details: HepG2 cis-regulatory reporter, NFI response element transcription; actives raise or lower the signal
# Method in brief: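 Multiplexed cis-reporter system in human HepG2 cells reports native TF activity as reporter mRNA induction 24 h post-dose. Fragments labelled with 6-FAM, HpaI-digested and resolved by capillary electrophoresis; activity fitted both directions versus DMSO.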
# [5] = biological target: Myc proto-oncogene protein (Homo sapiens) (UniProt P01106); assay: ATG_Myc_CIS: Attagene CIS-FACTORIAL HepG2 Assay for human Myelocytomatosis (Myc) Proto-Oncogene Transcription Factor (AID 2282990); details: HepG2, Attagene cis-reporter transcription factor activity; actives raise or lower the signal
# Sequence of Myc proto-oncogene protein (Homo sapiens) (P01106 whole entry, looked up, the tested form may be a part): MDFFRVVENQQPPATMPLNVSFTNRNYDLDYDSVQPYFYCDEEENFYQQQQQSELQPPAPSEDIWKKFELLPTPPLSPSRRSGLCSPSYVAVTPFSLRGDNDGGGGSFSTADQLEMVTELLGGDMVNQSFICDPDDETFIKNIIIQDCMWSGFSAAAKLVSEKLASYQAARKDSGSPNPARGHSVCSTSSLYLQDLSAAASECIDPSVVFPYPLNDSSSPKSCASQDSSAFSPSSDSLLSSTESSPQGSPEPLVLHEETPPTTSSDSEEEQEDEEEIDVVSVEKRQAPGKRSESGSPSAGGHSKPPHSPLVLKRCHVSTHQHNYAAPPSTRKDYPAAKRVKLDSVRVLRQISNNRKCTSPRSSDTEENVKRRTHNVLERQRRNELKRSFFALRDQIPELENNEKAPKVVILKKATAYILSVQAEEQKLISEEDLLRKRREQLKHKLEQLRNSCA
# Method in brief: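 Fluorescence intensity of reporter-specific cDNA fragments, separated by capillary electrophoresis, gives the signal. Transfected HepG2 cells carrying cis-promoter reporter constructs are incubated with compound for 24 h; DMSO serves as baseline.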
# [6] = ATG_NRF2_ARE_CIS: Attagene CIS-FACTORIAL HepG2 Assay for human Nuclear Factor Erythroid 2 Related Factor 2 (NFR2) response to Antioxidant Response Elements (ARE) (AID 2282992); details: HepG2 Attagene ARE/NRF2 reporter, transcription factor activity; actives raise or lower the signal;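 on AC50: reporter mRNA level measured by RT-PCR and capillary electrophoresis fluorescence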
# Method in brief: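 Cis-factorial assay: transfected HepG2 reporter library, 24 h dosing, mRNA readout via RT-PCR/CE; DMSO-referenced bidirectional analysis.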
# [7] = ATG_Oct_MLP_CIS: Attagene CIS-FACTORIAL HepG2 Assay for human Octamer-Binding Transcription Factor (Oct) (AID 2282993); details: HepG2 Attagene cis-factorial Oct reporter, mRNA; actives raise or lower the signal
# Method in brief: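 After 24 h compound exposure, transfected HepG2 cells were lysed for total RNA; reporter-specific cDNA was PCR-amplified, fluorescently labelled and sized by capillary electrophoresis. Bidirectional curve fitting used DMSO as baseline.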
# [8] = biological target: Cellular tumor antigen p53 (Homo sapiens) (UniProt P04637); assay: ATG_p53_CIS: Attagene CIS-FACTORIAL HepG2 Assay for human p53 Transcription Factor (AID 2282994); details: HepG2 p53 cis-element reporter, Attagene mRNA; actives raise or lower the signal
# Sequence of Cellular tumor antigen p53 (Homo sapiens) (P04637 whole entry, looked up): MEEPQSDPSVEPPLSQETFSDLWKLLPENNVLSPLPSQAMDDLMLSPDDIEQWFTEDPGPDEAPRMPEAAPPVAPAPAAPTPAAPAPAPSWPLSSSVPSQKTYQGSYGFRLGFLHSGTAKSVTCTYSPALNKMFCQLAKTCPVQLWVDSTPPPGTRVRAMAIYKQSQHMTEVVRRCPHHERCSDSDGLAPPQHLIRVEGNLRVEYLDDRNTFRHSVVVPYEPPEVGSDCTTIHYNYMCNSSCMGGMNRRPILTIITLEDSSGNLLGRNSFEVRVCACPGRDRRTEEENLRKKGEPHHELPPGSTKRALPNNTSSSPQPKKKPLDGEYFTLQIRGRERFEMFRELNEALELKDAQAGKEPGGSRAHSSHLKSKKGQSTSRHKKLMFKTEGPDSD
# Method in brief: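 Using HepG2 hepatoma cells carrying cis-acting multiplexed reporters, mRNA induction is detected after a 24 h exposure. Gain- and loss-of-signal responses are fitted relative to DMSO-treated cells.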
# [9] = BSK_3C_TissueFactor: BioMAP Diversity Plus: 3C Assay for Tissue Factor Biomarker Activity (AID 2282997); details: BioMAP 3C HUVEC, tissue factor biomarker readout; actives raise or lower the signal
# Method in brief: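 Primary human umbilical vein endothelial cells in the 3C system were exposed to test chemical for 24 h, then Tissue Factor measured by ELISA. Activity was fitted bidirectionally against DMSO as negative control and baseline.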
# [10] = BSK_3C_uPAR: BioMAP Diversity Plus: 3C Assay for Urokinase-type plasminogen activator receptor (uPAR) Biomarker Activity (AID 2282998); details: BioMAP 3C HUVEC, uPAR biomarker ELISA; actives raise or lower the signal
# Method in brief: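 Values derive from bidirectional curve fitting relative to DMSO, which served as baseline of activity. uPAR was measured by ELISA in human umbilical vein endothelial primary cultures 24 h after compound addition.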
# [11] = BSK_3C_VCAM1: BioMAP Diversity Plus: 3C Assay for Vascular cell adhesion molecule 1 (VCAM1) Biomarker Activity (AID 2282999); details: BioMAP 3C HUVEC, VCAM1 ELISA, cytokine-stimulated; actives raise or lower the signal
# Method in brief: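 Human umbilical vein endothelial cells (3C system), biomarker read by ELISA 24 h after dosing; bidirectional fit against DMSO baseline. Cytotoxicity tracked by SRB total-protein staining in parallel cultures at biomarker time.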
# [12] = BSK_4H_Eotaxin3: BioMAP Diversity Plus: 4H Assay for Eotaxin 3 Biomarker Activity (AID 2283000); details: primary human endothelial cells (HUVEC); actives raise or lower the signal;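 on outcome: CCL26 protein level quantified by ELISA in parallel with SRB cytotoxicity check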
# Method in brief: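 HUVEC, 24 h post-dose, ELISA for Eotaxin-3/CCL26. Gain or loss of signal fitted bidirectionally vs DMSO baseline.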
# [13] = biological target: human Peroxisome Proliferator-activated Receptor delta (PPARd), PPARD (gene 5467) (UniProt Q03181); assay: ATG_PPARd_TRANS: Attagene TRANS-FACTORIAL HepG2 Assay for human Peroxisome Proliferator-activated Receptor delta (PPARd) (AID 2283002; active means hit-call score of the fitted dose curve at least 0.9, where 1 is the maximum)
# Sequence of human Peroxisome Proliferator-activated Receptor delta (PPARd), PPARD (gene 5467) (Q03181 whole entry, looked up, the tested form may be a part): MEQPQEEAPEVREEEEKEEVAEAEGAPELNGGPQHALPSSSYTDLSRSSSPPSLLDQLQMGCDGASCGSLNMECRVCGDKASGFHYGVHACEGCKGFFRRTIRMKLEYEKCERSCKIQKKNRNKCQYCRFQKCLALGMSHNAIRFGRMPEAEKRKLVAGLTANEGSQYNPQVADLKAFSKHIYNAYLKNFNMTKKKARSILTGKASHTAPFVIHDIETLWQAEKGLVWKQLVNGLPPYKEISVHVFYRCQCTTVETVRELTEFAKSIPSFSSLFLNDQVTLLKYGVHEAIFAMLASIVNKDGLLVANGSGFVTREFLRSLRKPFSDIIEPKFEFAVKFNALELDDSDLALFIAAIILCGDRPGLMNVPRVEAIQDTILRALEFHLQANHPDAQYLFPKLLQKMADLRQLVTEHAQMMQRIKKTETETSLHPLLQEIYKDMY
# Method in brief: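 Fluorescence from capillary electrophoresis of labelled RT-PCR reporter fragments gives the signal; DMSO sets baseline. Cells: HepG2 transiently carrying GAL4-UAS reporter units plus chimeric nuclear receptor-Gal4 proteins, exposed to chemicals for 24 h.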
# [14] = biological target: Transcriptional activator Myb (Homo sapiens) (UniProt P10242); assay: ATG_Myb_CIS: Attagene CIS-FACTORIAL HepG2 Assay for human Myeloblastosis (Myb) Proto-Oncogene Transcription Factor (AID 2282986); details: HepG2 Attagene CIS-FACTORIAL Myb reporter transcription; actives raise or lower the signal
# Sequence of Transcriptional activator Myb (Homo sapiens) (P10242 whole entry, looked up): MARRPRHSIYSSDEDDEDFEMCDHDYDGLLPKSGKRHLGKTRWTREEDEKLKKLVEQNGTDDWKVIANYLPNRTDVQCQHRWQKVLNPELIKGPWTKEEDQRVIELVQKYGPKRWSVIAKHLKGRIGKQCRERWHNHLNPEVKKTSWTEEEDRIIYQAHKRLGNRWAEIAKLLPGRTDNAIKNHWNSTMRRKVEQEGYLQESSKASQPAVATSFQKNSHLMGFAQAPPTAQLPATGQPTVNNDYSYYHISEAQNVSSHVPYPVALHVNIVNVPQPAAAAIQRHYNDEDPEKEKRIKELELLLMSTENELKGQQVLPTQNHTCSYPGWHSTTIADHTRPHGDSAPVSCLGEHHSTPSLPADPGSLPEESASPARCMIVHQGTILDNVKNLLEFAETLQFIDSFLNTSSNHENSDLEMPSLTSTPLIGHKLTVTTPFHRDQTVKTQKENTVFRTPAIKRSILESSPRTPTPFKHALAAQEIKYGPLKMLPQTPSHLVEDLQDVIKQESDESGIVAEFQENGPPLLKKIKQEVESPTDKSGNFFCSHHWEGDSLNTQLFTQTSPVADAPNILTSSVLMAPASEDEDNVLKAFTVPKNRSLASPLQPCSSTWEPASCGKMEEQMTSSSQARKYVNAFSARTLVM
# Method in brief: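 Transiently transfected HepG2 cells, treated 24 h. Reporter mRNA quantified by RT-PCR/capillary electrophoresis; bidirectional fit relative to DMSO.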
# [15] = biological target: human Peroxisome Proliferator-activated Receptor alpha (PPARa), PPARA (gene 5465) (UniProt Q07869); assay: ATG_PPARa_TRANS: Attagene TRANS-FACTORIAL HepG2 Assay for human Peroxisome Proliferator-activated Receptor alpha (PPARa) (AID 2283001; active means hit-call score of the fitted dose curve at least 0.9, where 1 is the maximum)
# Sequence of human Peroxisome Proliferator-activated Receptor alpha (PPARa), PPARA (gene 5465) (Q07869 whole entry, looked up, the tested form may be a part): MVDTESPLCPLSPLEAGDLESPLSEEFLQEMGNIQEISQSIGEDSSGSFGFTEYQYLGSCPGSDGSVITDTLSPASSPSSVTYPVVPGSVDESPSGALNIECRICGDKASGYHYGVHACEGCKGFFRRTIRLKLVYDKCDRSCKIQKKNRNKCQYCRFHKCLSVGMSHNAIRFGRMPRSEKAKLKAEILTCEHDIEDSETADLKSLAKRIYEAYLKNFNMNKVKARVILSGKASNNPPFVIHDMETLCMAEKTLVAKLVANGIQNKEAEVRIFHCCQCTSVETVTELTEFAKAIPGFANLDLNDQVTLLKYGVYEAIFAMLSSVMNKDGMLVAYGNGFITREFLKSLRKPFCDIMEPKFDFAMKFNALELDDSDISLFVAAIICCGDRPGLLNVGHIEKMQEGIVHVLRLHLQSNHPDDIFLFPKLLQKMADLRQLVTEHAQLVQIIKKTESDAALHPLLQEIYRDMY
# Method in brief: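 HepG2 cells transiently transfected with multiplexed GAL4-UAS reporters driven by exogenous chimeric NR-Gal4 proteins; reporter mRNA measured after 24 h dosing. Read-out by RT-PCR, 6-FAM labelling, HpaI digestion and capillary electrophoresis; gain of signal versus DMSO.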
# [16] = biological target: Hepatocyte nuclear factor 4-alpha (Homo sapiens) (UniProt P41235); assay: ATG_HNF4a_TRANS: Attagene TRANS-FACTORIAL HepG2 Assay for human Hepatocyte Nuclear Factor 4 alpha (HNF4a) (AID 2282982; active means hit-call score of the fitted dose curve at least 0.9, where 1 is the maximum); details: HepG2 HNF4a transactivation reporter, mRNA readout
# Sequence of Hepatocyte nuclear factor 4-alpha (Homo sapiens) (P41235 whole entry, looked up, the tested form may be a part): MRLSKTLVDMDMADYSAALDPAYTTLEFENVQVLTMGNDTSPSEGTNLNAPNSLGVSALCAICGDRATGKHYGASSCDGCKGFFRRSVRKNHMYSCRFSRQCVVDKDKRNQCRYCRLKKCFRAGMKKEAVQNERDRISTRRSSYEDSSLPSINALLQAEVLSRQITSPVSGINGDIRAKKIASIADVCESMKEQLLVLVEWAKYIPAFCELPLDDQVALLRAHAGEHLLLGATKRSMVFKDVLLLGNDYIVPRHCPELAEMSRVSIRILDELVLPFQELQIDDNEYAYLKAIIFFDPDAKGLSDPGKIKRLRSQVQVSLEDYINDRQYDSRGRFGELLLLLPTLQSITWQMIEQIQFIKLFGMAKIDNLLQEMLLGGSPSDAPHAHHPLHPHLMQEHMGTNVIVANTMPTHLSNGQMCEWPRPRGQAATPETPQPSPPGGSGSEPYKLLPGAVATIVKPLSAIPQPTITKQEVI
# Method in brief: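 HepG2 cells transiently transfected with HNF4a-Gal4 chimera and GAL4-UAS reporter units, dosed for 24 h. Reporter mRNA measured by RT-PCR, fluorescent primer extension and capillary electrophoresis; gain-of-signal fitted relative to DMSO.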
# [17] = biological target: Nuclear receptor subfamily 4 group A member 2 (Homo sapiens) (UniProt P43354); assay: ATG_NURR1_TRANS: Attagene TRANS-FACTORIAL HepG2 Assay for human Nuclear Receptor Related Protein 1 (NURR1) (AID 2282985; active means hit-call score of the fitted dose curve at least 0.9, where 1 is the maximum); details: HepG2 Attagene TRANS reporter, mRNA readout
# Sequence of Nuclear receptor subfamily 4 group A member 2 (Homo sapiens) (P43354 whole entry, looked up, the tested form may be a part): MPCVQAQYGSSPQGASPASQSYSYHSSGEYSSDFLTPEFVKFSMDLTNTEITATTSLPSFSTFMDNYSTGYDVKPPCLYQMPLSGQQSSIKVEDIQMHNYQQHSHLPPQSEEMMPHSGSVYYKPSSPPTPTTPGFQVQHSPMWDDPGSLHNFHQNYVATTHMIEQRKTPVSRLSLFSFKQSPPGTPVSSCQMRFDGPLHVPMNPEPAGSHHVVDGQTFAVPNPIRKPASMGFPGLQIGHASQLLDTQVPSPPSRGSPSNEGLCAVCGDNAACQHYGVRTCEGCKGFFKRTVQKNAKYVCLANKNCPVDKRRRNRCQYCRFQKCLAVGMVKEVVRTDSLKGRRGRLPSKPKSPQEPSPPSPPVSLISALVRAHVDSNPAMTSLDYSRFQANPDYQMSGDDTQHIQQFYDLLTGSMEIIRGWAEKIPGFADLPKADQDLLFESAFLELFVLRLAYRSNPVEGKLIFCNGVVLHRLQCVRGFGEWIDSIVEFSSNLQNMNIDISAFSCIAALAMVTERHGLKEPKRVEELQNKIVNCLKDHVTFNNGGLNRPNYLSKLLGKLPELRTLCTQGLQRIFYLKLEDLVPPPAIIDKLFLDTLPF
# Method in brief: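 HepG2 cells transiently transfected with NURR1-Gal4 chimera and GAL4-UAS reporter units; after 24 hr compound exposure, reporter mRNA quantified by RT-PCR and capillary electrophoresis; gain of signal fitted against DMSO.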
# [18] = ATG_NF_kB_CIS: Attagene CIS-FACTORIAL HepG2 Assay for human Nuclear Factor Kappa B (NF-kB) (AID 2282991); details: HepG2 Attagene cis-factorial NF-kB reporter mRNA; actives raise or lower the signal
# Method in brief: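 Measures mRNA induction of an NF-kB-responsive cis-element reporter in HepG2 cells transfected with multiple reporter units, sampled 24 h post-dosing; quantified by fluorescence after RT-PCR and capillary electrophoresis, fitted for activation or inhibition against DMSO.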
compound,measurement,setting,value
Cc1ccc(C)c(O)c1,outcome,[1],inactive
same,outcome,[2],inactive
same,outcome,[3],inactive
same,outcome,[4],inactive
same,outcome,[5],inactive
same,outcome,[6],inactive
same,outcome,[7],inactive
same,outcome,[8],inactive
same,outcome,[9],inactive
same,outcome,[10],inactive
same,outcome,[11],inactive
same,outcome,[12],inactive
same,outcome,[13],inactive
CC(C)=CCC/C(C)=C/CO,outcome,[1],inactive
same,outcome,[14],inactive
same,outcome,[3],inactive
same,outcome,[4],inactive
same,outcome,[5],inactive
same,outcome,[6],inactive
same,outcome,[7],inactive
same,outcome,[8],inactive
same,outcome,[9],inactive
same,outcome,[10],inactive
same,outcome,[11],inactive
same,outcome,[12],inactive
same,outcome,[15],inactive
Cc1ccc(N)cc1O,outcome,[16],inactive
same,outcome,[1],inactive
same,outcome,[3],inactive
same,outcome,[4],inactive
same,outcome,[5],inactive
same,AC50,[6],22.3 µM (active)
same,outcome,[7],inactive
same,outcome,[8],inactive
same,outcome,[9],inactive
same,outcome,[10],inactive
same,outcome,[11],inactive
same,AC50,[12],20 µM (active)
same,outcome,[15],inactive
same,outcome,[13],inactive
CC1=CC(=O)CC(C)(C)C1,outcome,[1],inactive
same,outcome,[3],inactive
same,outcome,[4],inactive
same,outcome,[5],inactive
same,outcome,[6],inactive
same,outcome,[7],inactive
same,outcome,[8],inactive
same,outcome,[9],inactive
same,outcome,[10],inactive
same,outcome,[11],inactive
same,outcome,[12],inactive
CC1(C)C(=O)N(Br)C(=O)N1Br,outcome,[16],inactive
same,outcome,[1],inactive
same,outcome,[17],inactive
same,outcome,[3],inactive
same,outcome,[4],inactive
same,outcome,[5],inactive
same,AC50,[6],52.4 µM (active)
same,outcome,[7],inactive
same,outcome,[8],inactive
same,outcome,[9],inactive
same,outcome,[10],inactive
same,outcome,[11],inactive
same,outcome,[12],inactive
same,outcome,[13],inactive
CCOCCO,outcome,[1],inactive
same,outcome,[14],inactive
same,outcome,[3],inactive
same,outcome,[4],inactive
same,outcome,[5],inactive
same,outcome,[18],inactive
same,outcome,[6],inactive
same,outcome,[7],inactive
same,outcome,[8],inactive
same,outcome,[9],inactive
same,outcome,[10],inactive
same,outcome,[11],inactive
same,outcome,[12],inactive
COC(=O)CC(=O)OC,outcome,[16],inactive
same,outcome,[1],inactive
same,outcome,[17],inactive
same,outcome,[3],inactive
same,outcome,[4],inactive
same,outcome,[5],inactive
same,outcome,[6],inactive
same,outcome,[7],inactive
same,outcome,[8],inactive
same,outcome,[9],inactive
same,outcome,[10],inactive
same,outcome,[11],inactive
same,outcome,[12],inactive
Fc1ccccc1[C@@H](F)COC1CCC(Nc2ncnc3[nH]ncc23)CC1 (some centres not stated),outcome,[16],inactive
same,outcome,[2],inactive
same,outcome,[17],inactive
same,outcome,[14],inactive
same,AC50,[3],9.56 µM (active)
same,outcome,[4],inactive
same,AC50,[5],25.4 µM (active)
same,outcome,[18],inactive
same,AC50,[6],6.77 µM (active)
same,outcome,[7],inactive
same,outcome,[8],inactive
same,AC50,[9],35.2 µM (active)
same,AC50,[10],15.2 µM (active)
same,outcome,[11],inactive
same,AC50,[12],23.6 µM (active)
same,outcome,[13],inactive
